Assay results published in PubChem BioAssay AID652142 (Molecular Libraries Program, Specialized Chemistry Center, …, 2013).
The whole screen tested about 2,400 compounds, of which fewer than 10 were called active. The rule behind the calls is not given here. Only a sample is shown.

Each compound was assayed against Rac GTPase-activating protein 1 (Homo sapiens) (UniProt Q9H0H5) (assay: MgcRacGAP inhibitors via phosphate release, confirmation, orthogonal assay, biochemical, inorganic phosphate detection, Rac1 (AID 652142)). Settings: MgcRacGAP/Rac1F28L GTP hydrolysis, Biomol green phosphate; active compounds read high; concentration not given here.
Sequence of Rac GTPase-activating protein 1 (Homo sapiens) (Q9H0H5 whole entry, looked up): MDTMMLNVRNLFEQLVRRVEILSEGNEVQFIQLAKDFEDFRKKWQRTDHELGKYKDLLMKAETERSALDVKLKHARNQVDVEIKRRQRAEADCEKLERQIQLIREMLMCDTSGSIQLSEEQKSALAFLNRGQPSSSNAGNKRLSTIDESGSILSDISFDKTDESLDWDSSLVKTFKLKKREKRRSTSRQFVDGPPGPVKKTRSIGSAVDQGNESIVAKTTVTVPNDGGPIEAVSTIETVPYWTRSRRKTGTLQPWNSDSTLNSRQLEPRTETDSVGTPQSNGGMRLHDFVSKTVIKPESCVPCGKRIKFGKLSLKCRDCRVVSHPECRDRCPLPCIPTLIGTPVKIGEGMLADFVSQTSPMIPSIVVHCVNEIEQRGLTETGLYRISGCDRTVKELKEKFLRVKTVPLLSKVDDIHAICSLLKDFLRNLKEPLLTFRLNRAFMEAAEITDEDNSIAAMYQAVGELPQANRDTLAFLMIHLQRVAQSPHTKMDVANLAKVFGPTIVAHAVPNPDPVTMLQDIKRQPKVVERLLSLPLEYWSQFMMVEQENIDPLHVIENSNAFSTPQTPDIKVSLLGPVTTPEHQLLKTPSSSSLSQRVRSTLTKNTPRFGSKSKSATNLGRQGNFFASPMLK

inhibition, inactive:
CN(C)CCCN1c2ccc(O)cc2Sc2ccc(Cl)cc21 30.1%
COc1cc(/C=N/NC(=O)c2cccc(NC(=O)c3ccccc3C)c2)ccc1O 19.3%
C/C(=N\NC(=O)c1ccc(O)cc1)c1ccc2c(c1)Nc1ccccc1S2 28.2%
CCOc1cc(CNc2ccc(N3CCCCC3)cc2)cc(Br)c1OCC(=O)NC(C)(C)C 35.1%
Cc1cc(NS(=O)(=O)c2ccc(Nc3nc(-c4ccc(O)cc4)cs3)cc2)no1 23.8%
COC(=O)c1ccc(NC(=S)Nc2ccc(O)cc2)cc1 34.6%
C[C@H]1CCC/C=C/[C@@H]2C[C@H](O)C[C@H]2[C@H](O)[C@H](S(=O)c2ccc(O)cc2)CC(=O)O1 (stereo not given in full) 47.3%
Cc1[nH]nc(-c2ccc(O)c(C)c2O)c1-c1cnn(-c2ccccc2)c1 36.4%
Cn1c(=O)c2c([nH]c(=S)n2CCCc2ccccc2)n(C)c1=O 26.4%
Oc1ccc(N=Nc2ccccc2)cc1 8.73%
O=C1C=C(Nc2ccc(O)cc2)C(=O)c2ccccc21 25.1%
COc1cc(/C=N/Nc2nn3cnnc3c3ccccc23)ccc1O 26.4%
C/C(CC(=O)Nc1ccc(N(C)C)cc1)=N\NC(=O)c1ccc([N+](=O)[O-])cc1Cl 26.5%
COc1cc(/C=N/n2c(C3CCCCC3)n[nH]c2=S)ccc1O 27.2%
Cc1ccc(NC(=O)CN2CCN(C)CC2)cc1Br 26.9%
CCCCn1c(SCC(=O)c2ccc(O)c(O)c2)nc2ccsc2c1=O 27.5%
CCOC(=O)c1[nH]c2ccc(F)cc2c1NC(=O)c1ccccc1C(=O)O 22.6%
Cc1ccc(/C=N/Nc2ccc(Cl)c(C(=O)O)c2)s1 6.67%
O=C(c1cccnc1)N1CCN(Cc2cccc(Br)c2)CC1 26.8%
COc1ccc(N=C2NC(=O)/C(=C/c3ccc(O)c(OC)c3)S2)cc1 19.7%
Oc1ccc(-c2csc(-c3cccnc3)n2)c(O)c1 14.8%
Cc1nc(N)sc1-c1ccccc1 20.1%
COc1ccc(NC(=O)c2cc3ccc(O)cc3o/c2=N\O)cc1 17.5%
COc1cc(/C=N/NC(=S)Nc2cccc(S(=O)(=O)N(C)C)c2)ccc1O 20.1%
O=C(Nc1n[nH]c(=S)s1)c1ccco1 29.1%
CCc1nc(Nc2ccc(O)cc2)c2oc3ccccc3c2n1 27.8%
CCCCCC(=O)Nc1cc(S(=O)(=O)O)cc2cc(S(=O)(=O)O)cc(O)c12 64.8%
CCOc1ccc(/C=N/NC(=O)NC23CC4CC(CC(C4)C2)C3)cc1O 17.5%
CCn1c(C)nc2cc(C(=O)N/N=C/c3ccc(O)cc3)ccc21 22.6%
COc1ccc(Oc2c(-c3ccc(O)cc3O)n[nH]c2C)cc1 9.67%
C=C(CN(C)C)C(=O)c1cc(OC)c(OC)cc1OC 6.42%
CCn1c(=O)c(C(=O)CN(C)Cc2cccc(OC)c2OC)c(N)n(Cc2ccccc2)c1=O 35.9%
CCOc1ccc2c(ccc(/C=C/c3cc(C)c4cccnc4c3O)[n+]2C)c1 66.1%
CN(C)c1ccc(NC(=O)c2sc(SCC(=O)Nc3nccs3)nc2N)cc1 29.2%
Cc1ccc(NCCN(C)C)c2c(=O)c3cc(O)ccc3sc12 31.1%
C(=N\Nc1nc2ccccc2[nH]1)/c1c[nH]c2ccccc12 4.59%
COc1cc2c(cc1NC(=S)Nc1cccc3ccccc13)oc1ccccc12 21.3%
NS(=O)(=O)c1ccc(Nc2nc(-c3ccc(O)cc3O)cs2)cc1 24.5%
Cc1cc(=O)[nH]c2c(N=Nc3ccc(O)cc3)c(N)nn12 34.3%
CSCCOC(=O)C1=C(C)Nc2ccc(C)cc2S1 29.3%
OCC1CCCN(C(=S)Nc2ccc(Nc3ccccc3)cc2)C1 (stereo not given) 34.4%
COc1cc2c(cc1NC(=S)Nc1cccc(C(F)(F)F)c1)oc1ccccc12 8.84%
COc1cc(/C=N/n2c(-c3cc(C)[nH]n3)n[nH]c2=S)cc(OC)c1OC 1.28%
CCN(CC)c1ccc(C(=C2C=CC(=[N+](CC)CC)C=C2)c2ccc(N(CC)CC)cc2)cc1 90%
COc1cc(C=NNC(=O)c2ccccc2-n2cccc2)ccc1O 22%
COc1cc2c(cc1OC)C1(CCCC1)C(N)=C2C#N 18.7%
CC1CC(=O)N(c2ccc(NCCc3ccc(O)cc3)c([N+](=O)[O-])c2)C1=O (stereo not given) 29.1%
CCN1C(=O)/C(=C2/C=Cc3cc(C)ccc3N2CC)N(C)C1=S 23%
O=C(O)c1c2c(nc3ccccc13)/C(=C/c1ccc(O)cc1)CCC2 19.3%
CN(C)c1ccc(NC2=C(Cl)C(=O)c3ccccc3C2=O)cc1 22%
Cc1ccc(/C(N)=N/OC(=O)N2c3ccccc3Sc3ccccc32)cc1 23.7%
Oc1ccc(Nc2ncnc3ccccc23)cc1 20.3%
CN1/C(=C\C=N\NC(=O)c2ccc(O)cc2)C(C)(C)c2ccccc21 22.5%
O=C(Cn1c(C(=O)NCC2CCCO2)cc2sccc21)c1ccccc1 (stereo not given) 18.4%
Cc1ccc(NC(=O)CCNCc2ccco2)cc1S(=O)(=O)N(C)C 33.8%
CC(NCc1ccc(S(N)(=O)=O)cc1)C(=O)N1c2ccccc2CC1C (stereo not given) 13.9%
O=C(C1=C(O)C(=O)N(c2nc3ccc(Cl)cc3s2)C1c1ccco1)c1ccco1 (stereo not given) 28.7%
C/C(=N\NC(=O)c1ccccc1F)c1ccc2c(c1)Nc1ccccc1S2 20.8%
COc1cc(/C=C2\C(=O)N(C)C(=S)N2C)ccc1O 9.53%
COc1ccc(NC(=O)c2ccc(NC(=O)CN3CCN(c4ccc(O)cc4)CC3)cc2)cc1 18.8%
CN(C)CCNc1ccc(CO)c2oc3ccc(O)cc3c(=O)c12 14.8%
CN(C)c1ccc(/C=C/c2ccc3ccccc3[n+]2C)cc1 41%
Oc1ccc(/C=C/c2ccc3ccccc3n2)cc1 35.5%
O=C1/C(=C\c2ccc(O)cc2)SC(=S)N1/N=C/c1ccc(O)cc1 13.5%
COc1ccccc1C(=O)N1CCN(Cc2cccnc2)CC1 19.7%
CN(C)c1ccc(/C=C2/C[N+](C)(C)C/C(=C/c3ccc(N(C)C)cc3)C2=O)cc1 25.4%
Cc1cc(O)ccc1NC(=O)c1ccccc1 36%
Cc1cc(C)c2nc(C)cc(N/N=C/c3ccc(O)cc3)c2c1 41.9%
COc1cc(/C=C2\SC(=S)N(Nc3ccccc3)C2=O)ccc1O 19.2%
O=C(Oc1ccc(N(C(=O)c2ccncc2)S(=O)(=O)c2cccs2)cc1)c1ccncc1 26.2%
CCOc1cc(/C=C2\C(=O)N(CCc3ccc(OC)c(OC)c3)C(C)=C2C(=O)OC)ccc1O 20.6%
O=C(CN1CCN(c2ccc(O)cc2)CC1)NCC(=O)Nc1ccc(F)c(F)c1F 24.8%
O=C(COc1ccccc1C(=O)N/N=C\c1ccc(O)c(O)c1)N/N=C/c1ccc(O)c(O)c1 8.94%
COc1ccc(NC2CCCN(C(=O)c3ccc4[nH]c(C)c(C)c4c3)C2)cc1 (stereo not given) 17.9%
COc1cc(/C=N/NC(=O)CCn2c3ccccc3c3ccccc32)ccc1O 21%
COCCCNC1=C(C#N)C(=O)NC(c2cccs2)S1 (stereo not given) 40.4%
CN(C)CCNc1ccc(CO)c2sc3ccc(O)cc3c(=O)c12 12.6%
NC(CSS(=O)(=O)O)=NCCC12CC3CC(CC(O)(C3)C1)C2 34.4%
C=CCn1c(SCC(=O)Nc2ccc(N(C)C)cc2)nnc1-c1cccc(C)c1 15.5%
CCOc1cc(-c2nc3ccccc3s2)ccc1O 30.1%
Oc1ccc(/C=N/Nc2nn3cnnc3c3ccccc23)cc1 25.8%
Oc1ccc(/C=N/n2c(-c3ccco3)csc2=Nc2cccnc2)c(O)c1 23.8%
Cc1ccc(S(=O)(=O)c2cc(Nc3ccccc3)ccc2O)cc1 11.6%
Cc1cc(C)n(CC(O)CN2c3ccccc3Sc3ccccc32)n1 (stereo not given) 32.2%
CC(C)C1=Nc2cccc3cccc(c23)N1 22.3%
COc1nc(Nc2ccc(O)cc2)nc(OC(C(F)(F)F)C(F)(F)F)n1 18.1%
Clc1cccc(N/N=C/c2ccc(N3CCOCC3)s2)c1 29.3%
CCOC(=O)C1CCN(Cc2cn[nH]c2-c2ccccc2)CC1 27.9%
CCOc1cc(/C=N/NC(=O)Nc2ccccc2)ccc1O 23.6%
CCOc1cc(/C=C(\C#N)c2[nH]nc(N)c2C#N)ccc1O 29.6%
Cc1cc(-c2ccccc2)nc(N/N=C/c2ccc(O)cc2)n1 18.1%
CCOC(=O)C1=C(C)Nc2ccccc2S1 35.2%
C=CCOc1ccccc1CN1CCCN(C)CC1 22.3%
CCOc1cc(/C=C(\C#N)C(=O)NCC2CCCO2)ccc1O (stereo not given) 23.9%
CN1C(=O)NC(c2ccc(O)cc2)C2=C1CN(c1ccc(O)cc1)C2=O (stereo not given) 24.1%
Cc1ccnc(Nc2nc(-c3ccc(O)c(O)c3)cs2)c1 23.8%
CCOC(=O)c1nc(Nc2ccc(Nc3ccccc3)cc2)c2ccccc2n1 32%
Oc1ccc(NC(=S)N=Nc2c(O)[nH]c3ccc(Br)cc23)cc1 26.7%
CCOC(=O)c1[nH]c2ccccc2c1NC(=S)Nc1cccc(C)c1C 18.1%
CCN(CC)c1ccc(C(=C2C=CC(=[N+](CC)CC)C=C2)c2ccccc2)cc1 28%
CC(C)N=c1scc(-c2ccco2)n1/N=C/c1ccc(O)c(O)c1 27.8%
O=C1CSC(=S)N1Nc1ccccc1 17.3%
CCc1cc(-c2n[nH]c(CCC(=O)O)c2-c2nc3ccccc3n2C)c(O)cc1O 30.8%
Nc1nc(=S)c2[nH]c(=S)[nH]c2[nH]1 35.5%
CC(C(=O)NCC(=O)Nc1ccc(F)c(F)c1F)N1CCN(c2ccc(O)cc2)CC1 (stereo not given) 20.8%
